Assay results from PubChem BioAssay (Tox21).
Inconclusive results are not listed. The source made the active and inactive calls. Unless noted, the call rests on the fitted dose curve; in most records, active means well fitted curve in the direction sought with a large enough effect in the repeat runs; inconclusive means weak or mixed curves; inactive means no such curve, though single readings can be large; an effect the other way counts as inactive or inconclusive.

Experiments:
[1] = qHTS assay to identify small molecule antagonists of the thyroid receptor (TR) signaling pathway - cell viability counter screen (AID 743064); further: nearly all actives have a fitted effect of over 50% in size
Summary of the method: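 GH3.TRE-Luc rat pituitary cells dosed after 4 hr plating, co-stimulated with T3 at 1 nM final, incubated 23.5 h at 37 C. Viability measured in the same wells by CellTiter-Fluor fluorescence after 30 min further at 37 C.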

[2] = qHTS assay to identify small molecule antagonists of the thyroid receptor (TR) signaling pathway (AID 743065); further: series mostly up to about 70 µM; nearly all actives have a fitted effect of over 55% in size
Summary of the method: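 GH3.TRE-Luc rat pituitary cells carrying two TR response elements driving luciferase were plated for 4 h, given compound plus 1 nM T3 (final), and incubated 23.5 h at 37 C. ONE-Glo luminescence measured reporter inhibition; CellTiter-Fluor fluorescence tracked cytotoxicity.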

[3] = test system: thyroid hormone receptor (rat, GH3 cells); assay: qHTS assay to identify small molecule agonists of the thyroid receptor (TR) signaling pathway (AID 743066; calls by dose curve)
[4] = qHTS assay to identify small molecule antagonists of the estrogen receptor alpha (ER-alpha) signaling pathway - cell viability counter screen (AID 743074; calls by dose curve;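 further: HEK293 cells carrying ER-alpha-UAS-bla reporter stimulated with 17beta-estradiol; nearly all actives have a fitted effect of over 45% in size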)
[5] = qHTS assay to identify small molecule antagonists of the estrogen receptor alpha (ER-alpha) signaling pathway using the BG1 cell line - cell viability counter screen (AID 743081);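 further: compound given together with 17beta-estradiol as the ER stimulus; series mostly up to about 70 µM; nearly all actives have a fitted effect of over 45% in size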
Aromatase (Homo sapiens) = Aromatase (Homo sapiens) (UniProt P11511); assay: qHTS assay to identify aromatase inhibitors (AID 743083); further: series mostly up to about 70 µM; nearly all actives have a fitted effect of over 55% in size
[6] = qHTS assay to identify aromatase inhibitors - cell viability counter screen (AID 743084);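 further: cells stimulated with testosterone during compound exposure; nearly all actives have a fitted effect of over 55% in size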
[7] = biological target: Aryl hydrocarbon receptor (Homo sapiens) (UniProt P35869); assay: qHTS assay to identify small molecule that activate the aryl hydrocarbon receptor (AhR) signaling pathway (AID 743085);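 further: HG2L7.5c1 human HepG2 liver cells with stably integrated DRE-driven firefly reporter; series mostly up to about 70 µM; nearly all actives have a fitted effect of over 15% in size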
Summary of the method: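 HepG2 cells stably carrying a 20-DRE firefly luciferase reporter (HG2L7.5c1) treated with compound for 24 hr at 37C. Luciferase read by ONE-Glo luminescence, with CellTiter-Fluor viability read first.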

[8] = qHTS assay to identify small molecule that activate the aryl hydrocarbon receptor (AhR) signaling pathway - cell viability counter screen (AID 743086);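 further: HepG2 liver cells carrying the AhR DRE luciferase reporter; series mostly up to about 70 µM; nearly all actives have a fitted effect of over 45% in size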
Summary of the method: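 HepG2-AhR-luc (HG2L7.5c1) cells, 4000/well, were preincubated 5 h at 37C, exposed to compound in qHTS format for 24 hr at 37C, then given CellTiter-Fluor for 30 min; viability was read as fluorescence in the reporter wells.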

[9] = qHTS assay to identify small molecule antagonists of the peroxisome proliferator-activated receptor gamma (PPARg) signaling pathway - cell viability counter screen (AID 743194); further: nearly all actives have a fitted effect of over 55% in size
Summary of the method: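 PPARg-UAS-bla HEK293H cells were plated, rested 5 h at 37 C, then treated with compounds plus rosiglitazone (50 nM final) for 17 h at 37 C; viability was then read by CellTiter-Glo luminescence after 30 min at room temperature.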

[10] = qHTS assay for small molecule agonists of the antioxidant response element (ARE) signaling pathway (AID 743202; active means well fitted activation curve with a large enough effect in the signal ratio in the repeat runs, not every such curve was filed as active; the % refers to the signal ratio)
Summary of the method: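 Following a 16 h, 37 C exposure of reporter HepG2 cells (ARE-driven beta-lactamase, 2,000 cells/well) to compounds, FRET substrate was applied for 2 h at room temperature and fluorescence intensity recorded.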

[11] = qHTS assay for small molecule agonists of the antioxidant response element (ARE) signaling pathway - cell viability counter screen (AID 743203; calls by dose curve; further: nearly all actives have a fitted effect of over 55% in size)
Summary of the method: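 ATP content via CellTiter-Glo luminescence served as the viability measure. Cells: ARE-bla HepG2, 2,000 per well. Exposure: 16 hrs, 37C/5% CO2.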

[12] = qHTS assay for small molecule activators of the heat shock response signaling pathway - cell viability counter screen (AID 743209); further: nearly all actives have a fitted effect of over 50% in size
Summary of the method: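 Compounds dissolved in DMSO were added to overnight-plated HSE-bla HeLa cells and left 5 h at 37 C. Cell viability was quantified by luminescence using CellTiter-Glo.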

[13] = biological target: Peroxisome proliferator-activated receptor gamma (Homo sapiens) (UniProt P37231); assay: qHTS assay to identify small molecule agonists of the peroxisome proliferator-activated receptor gamma (PPARg) signaling pathway (AID 743094; active means well fitted activation curve with a large enough effect in the signal ratio in the repeat runs, not every such curve was filed as active; the % refers to the signal ratio)
Summary of the method: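 Agonism was assessed in a beta-lactamase reporter system, HEK293H cells with a stably integrated UAS-bla construct under PPARg control; the 17 h treatment at 37C preceded a 1 h room-temperature FRET substrate read.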

[14] = biological target: Estrogen receptor (Homo sapiens) (UniProt P03372); assay: qHTS assay to identify small molecule antagonists of the estrogen receptor alpha (ER-alpha) signaling pathway (AID 743069; active means well fitted curve in the direction sought with a large enough effect in the signal ratio in the repeat runs, not every such curve was filed as active; the % refers to the signal ratio)
Summary of the method: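 A 17beta-estradiol challenge was applied right after compound transfer to ER-alpha-UAS-bla HEK293 cells previously kept in charcoal-stripped serum. Plates stood 18 hr at 37C and 5% CO2; fluorescence was read following 2 hr FRET substrate loading at room temperature.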

[15] = biological target: Estrogen receptor (Homo sapiens) (UniProt P03372); assay: qHTS assay to identify small molecule agonists of the estrogen receptor alpha (ER-alpha) signaling pathway (AID 743075; calls by dose curve;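 further: HEK293 GripTite cells with ER-alpha and UAS-driven beta-lactamase reporter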)
[16] = biological target: Estrogen receptor (Homo sapiens) (UniProt P03372); assay: qHTS assay to identify small molecule agonists of the estrogen receptor alpha (ER-alpha) signaling pathway using the BG1 cell line (AID 743079); further: nearly all actives have a fitted effect of over 20% in size
[17] = qHTS assay for small molecule activators of the heat shock response signaling pathway (AID 743210; active means well fitted activation curve with a large enough effect in the signal ratio in the repeat runs, with a control signal flat, not every such curve was filed as active; the % refers to the signal ratio; further: series mostly up to about 63 µM)
Summary of the method: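 Heat shock element–beta-lactamase HeLa reporter cells; qHTS with compounds for 5 h at 37 C; detection by FRET substrate fluorescence after 2.5 h at RT.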

[18] = biological target: Peroxisome proliferator-activated receptor gamma (Homo sapiens) (UniProt P37231); assay: qHTS assay to identify small molecule antagonists of the peroxisome proliferator-activated receptor gamma (PPARg) signaling pathway (AID 743191; calls by dose curve; further: series mostly up to about 63 µM; nearly all actives have a fitted effect of over 30% in size)
Summary of the method: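 GeneBLAzer PPARg UAS-bla HEK293H cells carrying a UAS-driven beta-lactamase reporter were plated at 3000 cells/well, preincubated 5 h at 37C, then given compound for 17 h at 37C; LiveBLAzer B/G FRET substrate was read after 1 h at room temperature.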

Measured: Potency

Chain of Aromatase (Homo sapiens) (P11511 whole entry, looked up): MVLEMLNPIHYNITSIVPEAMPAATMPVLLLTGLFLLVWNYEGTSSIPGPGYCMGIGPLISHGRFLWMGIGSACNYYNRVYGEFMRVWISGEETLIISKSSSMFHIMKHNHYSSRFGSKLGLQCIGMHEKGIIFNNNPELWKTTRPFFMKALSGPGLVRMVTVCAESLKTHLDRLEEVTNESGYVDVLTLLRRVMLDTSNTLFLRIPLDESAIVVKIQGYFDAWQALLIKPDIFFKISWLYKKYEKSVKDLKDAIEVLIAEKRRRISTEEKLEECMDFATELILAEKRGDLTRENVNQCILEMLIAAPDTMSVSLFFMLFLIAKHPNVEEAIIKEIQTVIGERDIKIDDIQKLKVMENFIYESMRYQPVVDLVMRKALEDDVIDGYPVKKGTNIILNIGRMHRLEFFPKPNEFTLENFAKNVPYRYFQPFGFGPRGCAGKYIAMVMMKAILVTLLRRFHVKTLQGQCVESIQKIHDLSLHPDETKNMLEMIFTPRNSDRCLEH
Chain of Aryl hydrocarbon receptor (Homo sapiens) (P35869 whole entry, looked up): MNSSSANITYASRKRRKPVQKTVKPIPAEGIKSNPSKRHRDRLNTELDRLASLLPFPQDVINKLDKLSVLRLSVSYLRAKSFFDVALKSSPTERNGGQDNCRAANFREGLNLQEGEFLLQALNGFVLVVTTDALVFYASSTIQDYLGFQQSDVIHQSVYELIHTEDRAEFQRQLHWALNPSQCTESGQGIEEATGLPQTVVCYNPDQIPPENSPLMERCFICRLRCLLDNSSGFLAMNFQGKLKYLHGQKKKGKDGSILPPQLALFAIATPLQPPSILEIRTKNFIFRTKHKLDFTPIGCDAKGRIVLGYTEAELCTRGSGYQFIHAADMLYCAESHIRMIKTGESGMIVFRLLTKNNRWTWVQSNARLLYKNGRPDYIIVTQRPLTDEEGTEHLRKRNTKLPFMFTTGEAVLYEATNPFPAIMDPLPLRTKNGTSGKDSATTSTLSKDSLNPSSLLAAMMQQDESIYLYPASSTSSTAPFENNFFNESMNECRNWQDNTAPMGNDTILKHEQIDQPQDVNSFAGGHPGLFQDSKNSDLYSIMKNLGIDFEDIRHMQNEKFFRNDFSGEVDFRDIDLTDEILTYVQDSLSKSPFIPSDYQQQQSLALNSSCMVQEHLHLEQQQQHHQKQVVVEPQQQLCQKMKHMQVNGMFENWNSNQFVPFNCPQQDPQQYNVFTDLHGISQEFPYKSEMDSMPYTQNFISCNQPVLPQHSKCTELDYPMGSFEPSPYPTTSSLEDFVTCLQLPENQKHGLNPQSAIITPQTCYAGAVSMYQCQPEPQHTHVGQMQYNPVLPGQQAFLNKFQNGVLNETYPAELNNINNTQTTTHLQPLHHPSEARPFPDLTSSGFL
Chain of Peroxisome proliferator-activated receptor gamma (Homo sapiens) (P37231 whole entry, looked up): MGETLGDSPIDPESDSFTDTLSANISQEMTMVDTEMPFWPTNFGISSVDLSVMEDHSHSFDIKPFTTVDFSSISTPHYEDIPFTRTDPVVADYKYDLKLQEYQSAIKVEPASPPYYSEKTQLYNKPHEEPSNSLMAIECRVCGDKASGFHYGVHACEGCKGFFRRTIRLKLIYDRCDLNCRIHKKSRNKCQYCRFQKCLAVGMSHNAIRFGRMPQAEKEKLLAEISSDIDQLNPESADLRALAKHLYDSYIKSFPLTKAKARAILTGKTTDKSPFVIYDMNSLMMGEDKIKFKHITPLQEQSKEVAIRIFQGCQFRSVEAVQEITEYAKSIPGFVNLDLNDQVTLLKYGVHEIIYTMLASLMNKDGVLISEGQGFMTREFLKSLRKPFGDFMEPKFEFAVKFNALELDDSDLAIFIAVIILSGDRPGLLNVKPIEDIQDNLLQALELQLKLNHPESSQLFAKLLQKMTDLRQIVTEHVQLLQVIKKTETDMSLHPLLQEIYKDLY
Chain of Estrogen receptor (Homo sapiens) (P03372 whole entry, looked up): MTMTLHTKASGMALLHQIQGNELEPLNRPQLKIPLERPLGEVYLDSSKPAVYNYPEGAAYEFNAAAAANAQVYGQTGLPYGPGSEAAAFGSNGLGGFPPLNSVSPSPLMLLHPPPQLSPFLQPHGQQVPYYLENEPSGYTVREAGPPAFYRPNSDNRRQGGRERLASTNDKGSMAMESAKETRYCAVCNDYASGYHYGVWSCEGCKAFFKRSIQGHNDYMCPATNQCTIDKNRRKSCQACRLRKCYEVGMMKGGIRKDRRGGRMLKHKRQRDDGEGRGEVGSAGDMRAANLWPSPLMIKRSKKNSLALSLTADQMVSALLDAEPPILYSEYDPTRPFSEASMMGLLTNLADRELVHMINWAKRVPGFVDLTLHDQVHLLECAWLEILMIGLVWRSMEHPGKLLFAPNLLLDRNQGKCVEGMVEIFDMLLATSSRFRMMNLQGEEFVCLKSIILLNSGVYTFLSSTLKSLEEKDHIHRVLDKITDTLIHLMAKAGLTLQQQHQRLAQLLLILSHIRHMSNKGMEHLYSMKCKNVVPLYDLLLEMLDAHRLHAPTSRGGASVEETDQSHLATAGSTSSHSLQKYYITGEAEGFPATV

CCCOC(=O)c1ccccc1
not listed: [13] | [14] | [15] | [16] | [17] | [18]
inactive: all other assays above

O=S(=O)(O)c1ccccc1
not listed: [10] | [13] | [14] | [15] | [16] | [17] | [18]
inactive: all other assays above

CC(O)CC(C)(C)O (stereo unspecified)
not listed: [4] | [10] | [12] | [14] | [15] | [16] | [17] | [18]
inactive: all other assays above

O=C(O)Cn1c(=O)n(Cc2ccc(Br)cc2F)c(=O)c2ccc(Cl)cc21
not listed: [1] | [5] | [6] | [8] | [12] | [13] | [18]
inactive: all other assays above

C=Cc1ccc(C)cc1
not listed: [1] | [4] | [10] | [12] | [13] | [14] | [15] | [16]
inactive: all other assays above

c1ccc(Oc2ccccc2)cc1
not listed: [12] | [13] | [14] | [15] | [16] | [18]
inactive: all other assays above

N#Cc1ccccc1
not listed: [13] | [14] | [15] | [16] | [17]
inactive: all other assays above

C=C(C)CNCC
not listed: [10] | [13] | [14] | [15] | [16]
inactive: all other assays above

C[C@]12CC[C@@H]3c4ccc(O)cc4CC[C@H]3[C@@H]1C[C@@H](O)[C@@H]2O
not listed: [13] | [14] | [15] | [16]
inactive: all other assays above

O=C(O)/C=C/C(=O)O
inactive: [9] | [11] | [12]

Clc1ccccn1
not listed: Aromatase (Homo sapiens) | [6] | [7] | [13] | [14] | [15] | [16] | [18]
inactive: all other assays above

COc1ccc(OC)cc1
not listed: [2] | [3] | [4] | [12] | [13] | [17]
inactive: all other assays above

O=C1c2ccccc2CCc2ccccc21
not listed: [1] | [14] | [15] | [16] | [17]
inactive: all other assays above
